The panel holds about 83,000 compounds, 20% with a hit somewhere; the sample as a whole holds those more often.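 Assay: single dose, 48 h. Readout: percent growth (0 = no net growth; negative = cell death). Active: <10.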 A number with no mark means an inactive call. The source made the active and inactive calls.
Key:
Assay in all cases: NCI-60 one-dose screen, 48 h (100 = growth as untreated, 0 = no growth, -100 = all killed)
Settings in all cases: 10 µM unless noted
DU-145 prostate = tested on: DU-145 prostate
K-562 leukemia = tested on: K-562 leukemia
MALME-3M melanoma = tested on: MALME-3M melanoma
MDA-MB-231 breast = tested on: MDA-MB-231 breast
RXF 393 renal = tested on: RXF 393 renal
SF-268 CNS = tested on: SF-268 CNS
SF-539 CNS = tested on: SF-539 CNS
UACC-257 melanoma = tested on: UACC-257 melanoma
M14 melanoma = tested on: M14 melanoma
HCT-15 colon = tested on: HCT-15 colon
HT29 colon = tested on: HT29 colon
SNB-75 CNS = tested on: SNB-75 CNS
SNB-19 CNS = tested on: SNB-19 CNS
PC-3 prostate = tested on: PC-3 prostate
SK-MEL-5 melanoma = tested on: SK-MEL-5 melanoma
UACC-62 melanoma = tested on: UACC-62 melanoma
LOX IMVI melanoma = tested on: LOX IMVI melanoma
SK-MEL-28 melanoma = tested on: SK-MEL-28 melanoma
U251 CNS = tested on: U251 CNS
SF-295 CNS = tested on: SF-295 CNS

| SMILES | growth (DU-145 prostate) | growth (K-562 leukemia) | growth (MALME-3M melanoma) | growth (MDA-MB-231 breast) | growth (RXF 393 renal) | growth (SF-268 CNS) [%] | growth (SF-539 CNS) | growth (UACC-257 melanoma) | growth (M14 melanoma) [%] | growth (HCT-15 colon) | growth (HT29 colon) | growth (SNB-75 CNS) | growth (SNB-19 CNS) [%] | growth (PC-3 prostate) | growth (SK-MEL-5 melanoma) | growth (UACC-62 melanoma) | growth (LOX IMVI melanoma) | growth (SK-MEL-28 melanoma) [%] | growth (U251 CNS) | growth (SF-295 CNS) |
| --- | --- | --- | --- | --- | --- | --- | --- | --- | --- | --- | --- | --- | --- | --- | --- | --- | --- | --- | --- | --- |
| c1ccc(C(CC2=NCCCN2)c2ccccc2)cc1 | 102% | 107% | 93.2% | 88.6% | 113% | 100 | 88% | 97.7% | 92.5 | 114% | 102% | 86.2% | 107 | 83.9% | 105% | 89.6% | 97.8% | 107 | – | – |
| C[C@@H](C[C@H](CC1CC1)c1ccccc1)c1ccc2ccccc2c1 | 106% | 104% | 96.7% | 106% | 117% | 98.5 | 96.9% | 106% | 102 | 107% | 105% | 85% | 101 | 98.9% | 99.9% | 103% | 98.4% | 107 | – | – |
| Cc1cc(-c2nnc(/C=C/c3ccc4c(c3)OCO4)o2)n[nH]1 | 83.4% | 23.5% | 49.4% | 54.4% | 85.5% | 74.9 | 46.3% | 78.1% | 46.3 | 44.3% | 23% | 51.3% | 86.8 | 74.3% | 70.9% | 69.5% | 52.5% | 71.5 | – | – |
| COc1cc(NCCCCC(C)N)c2nccc(C)c2c1 (stereo not drawn) | 111% | 80.4% | 98% | 62.9% | 89.8% | 100 | 83.9% | 107% | 95.4 | 93.9% | 76.3% | 72% | 94.6 | 66% | 87.7% | – | 92.7% | 99.3 | 93% | – |
| Nc1ccc(C(OC(=O)c2cc3ccccc3c(Cc3c(O)c(C(=O)OC(c4ccc(N)cc4)(c4ccc(N)cc4)c4ccc(N)cc4)cc4ccccc34)c2O)(c2ccc(N)cc2)c2ccc(N)cc2)cc1 | 21.9% | 7.72% (active) | 5.78% (active) | -9.83% (active) | 28% | 24.6 | 10.3% | 6.17% (active) | 14.9 | 49.6% | 8.68% (active) | 8.57% (active) | 19 | -3.26% (active) | -47.1% (active) | – | 24% | 33.9 | 11.2% | – |
| O=c1[nH]c2ccccc2n2cc3cccnc3c12 | 87.5% | 47.2% | 116% | 65.7% | 80.8% | 79.3 | 75.5% | 97.1% | 84.1 | 70.2% | – | 86.2% | 71 | 84.7% | 73.2% | 53% | 65.6% | 107 | 76.6% | – |
| Cc1ccc(CSCc2ccc(C(=O)NC3CC3)o2)cc1 | 80.5% | 40% | 96.4% | 35.3% | 92.7% | 83.2 | 79.8% | 93.5% | 57.3 | 37.7% | 27.9% | 86% | 98.8 | 74.2% | 57.3% | 50.5% | 58.2% | 100 | – | – |
| CC(=O)[C@@]1(O)[C@H](C)C[C@H]2[C@@H]3C=C(C)C4=Cc5c(cnn5-c5ccccc5)C[C@]4(C)[C@H]3[C@@H](O)C[C@@]21C | 54.6% | -60.9% (active) | 41.8% | 26.1% | – | 27.9 | -21.8% (active) | 54.6% | 43.7 | -27.9% (active) | -76.9% (active) | 40.4% | 70.2 | 1.78% (active) | 38.1% | – | 4.75% (active) | 43.6 | 6.52% (active) | -49.1% (active) |
| COc1ccc(Nc2ncccc2C(=O)NCc2cn(Cc3cc(OC)cc(OC)c3)nn2)cc1 | 95.2% | 84.3% | – | 105% | 96.1% | 87.2 | 90.3% | 98.1% | 98.7 | 104% | 97.8% | 81.7% | 106 | 90.9% | 97.6% | 97.1% | 96.5% | 113 | 98.6% | – |
| CCCCN(CCCC)CCC(=O)c1ccc(OC)c2ccccc12 | 79.4% | 67.1% | 124% | 106% | – | 95 | 87% | 86.4% | 104 | 99.7% | 98% | 97.7% | 87 | 84.7% | 101% | 93.5% | 78.9% | 154 | – | 100% |
| Oc1ccc(-c2cnc(-c3ccccc3)[nH]2)c(O)c1 | 157% | 94.7% | 76.5% | 92.1% | – | 100 | 107% | -22.6% (active) | 119 | 107% | 120% | 94.2% | 98 | 100% | 105% | 85.6% | 105% | 105 | 110% | – |
| Cn1c(=O)c2[nH]c(Cc3ccc4c(c3)OCO4)nc2n(C)c1=O | 115% | 108% | 126% | 123% | 108% | – | 94.8% | 111% | 107 | 93.8% | 120% | 95.3% | 101 | 86.1% | 108% | 98% | 99.5% | 106 | 110% | 104% |
| Cc1cc2nc3c(=O)[nH]c(=O)nc-3n(CC=O)c2cc1C | 116% | 96% | 112% | 106% | – | 99.5 | 93.6% | 159% | 109 | 106% | 102% | 89.3% | 99.8 | 122% | 98.6% | 92.2% | 101% | 117 | 103% | 92.2% |
| COc1ccc(C2C3=C(COC3=O)N(CCO)c3cc(OC)c(OC)cc32)cc1 (stereo not drawn) | 113% | 82.5% | – | 112% | 114% | 101 | 105% | 116% | 108 | 98.9% | 95.1% | 93.3% | 109 | 106% | 100% | 107% | 101% | 115 | – | 110% |
| NC(N)=N/N=C\c1ccc(OCc2ccccc2)cc1 | 87.4% | 36% | 91.5% | 66.1% | -3.77% (active) | – | 87.7% | 90.4% | 81.5 | 35.7% | 16.6% | 43.9% | 70.9 | 70.7% | -13% (active) | 78.2% | 59.6% | 87.8 | 45.7% | 99% |
| Nc1nc2ccc([C@@H]3Nc4ccc5[nH]ncc5c4[C@H]4[C@H]5CCC(C5)[C@H]43)cc2s1 | 9.96% (active) | 19.4% | -55.7% (active) | 47.2% | -4.16% (active) | 48.4 | 0.597% (active) | 29.3% | 17.7 | 29.7% | – | -24.8% (active) | 30.8 | 6.63% (active) | 24.4% | -88.6% (active) | 40.7% | 23.8 | – | – |
| Cc1[nH]n(C(=O)c2ccncc2)c(=O)c1N=Nc1ccc(O)c(C(=O)O)c1 | 132% | 91.1% | 94.2% | 94% | – | 106 | 100% | -14.1% (active) | 114 | 112% | 115% | 89.9% | 116 | 102% | 106% | 96.2% | 75.7% | 109 | 119% | – |

Source: PubChem BioAssay (NCI)
